Experimental findings from PubChem BioAssay are described below.

Structures are written as SMILES. The source made the active and inactive calls.

The nature of test [1]: small molecules captured by biotinylated probe aFSTL3 – biochemical, small-molecule microarray, fluorescence 635/667, stem cell growth factor project, primary screen (AID 1064).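 Also: measures binding of the biotinylated anti-FSTL3 antibody to printed compounds.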 Conditions: higher = more signal.
A short description of test [2]: binders from COS7 lysate, DM2A8 probe, primary screen, torsin A project, cell lysate, small-molecule microarray, fluorescence 635/667 (AID 1065). As to conditions: higher = more signal, COS7 lysate expressing mutant human TOR1A.
Test [3] in a line: small molecules captured by biotinylated probe aFGF2 – biochemical, small-molecule microarray, fluorescence 635/667, stem cell growth factor project, primary screen (AID 1067).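 Also: measures binding of biotinylated aFGF2 protein to printed compounds on slides; z-score merges feature fluorescence and signal-to-noise across triplicate slides.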 As to conditions: higher = more signal.
Test [4] is described as follows: small molecules captured by biotinylated probe aFGF10 – biochemical, small-molecule microarray, fluorescence 635/667, stem cell growth factor project, primary screen (AID 1071).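 Also: score merges 667 nm spot intensity and signal to noise from triplicate slides.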 As to conditions: higher = more signal.
The target of test [5] is Neurogenic locus notch homolog protein 2 (Homo sapiens) (UniProt Q04721). Kind of test: small molecules binding Notch2 protein – biochemical, small-molecule microarray, 635 nm fluorescence, stem cell growth factors, primary screen (AID 1073). As to conditions: higher = more signal.
Test [6] concerns the target Pro-neuregulin-1, membrane-bound isoform (Homo sapiens) (UniProt Q02297). Briefly: small molecules binding neuregulin-1 protein – biochemical, small-molecule microarray, fluorescence 635/667, psychiatric disease protein project, primary screen (AID 1075).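 Also: score combines 667 nm spot fluorescence with signal to noise.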 As to conditions: NRG1 binding, 635 nm fluorescence, higher = more signal.
Test [7] deals with Neuregulin-1 EGF-like domain. Kind of test: small molecules binding NRG1 EGF domain – biochemical, small-molecule microarray, 635 nm fluorescence, primary screen (AID 1081).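 Also: binding of the protein to compounds printed on small-molecule microarray slides.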 Conditions: higher = more signal.
The nature of test [8]: FRG1 expression reporter modulators in myotubes – cell-based, C2C12 myotubes, firefly/Renilla luciferase, luminescence, FRG1 inhibition for FSHD, primary screen (AID 1084). Conditions: FRG1 promoter luciferase, higher = more signal, called active from +8 up or from −8 down.
Test [9] is described as follows: small molecules captured by biotinylated probe aFST – biochemical, small-molecule microarray, fluorescence 635/667, stem cell growth factor project, primary screen (AID 1086).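 Also: score merges 667 nm fluorescence with signal-to-noise of each printed compound spot.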 Conditions: higher = more signal.
Test [10] can be described thus: binders of probe aHhip on microarray, primary screen, stem cell growth factor project, biochemical, small-molecule microarray, fluorescence 635/667 (AID 1087).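 Also: score merges spot fluorescence at 667nm with spot signal to noise ratio.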 Conditions: higher = more signal.
Test [11] relates to PRMT1 (protein arginine N-methyltransferase 1). Briefly: small molecules binding arginine methyltransferase PRMT1 – biochemical, small-molecule microarray, 635 nm fluorescence, primary screen (AID 1088).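 Also: binding of Prmt1 protein to compounds spotted on small-molecule microarray slides.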 Conditions: higher = more signal.
The nature of test [12]: growth effects on S. cerevisiae YJM789 – YJM789 clinical isolate, OD600, 24 h, basal, primary screen (AID 1089).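 Also: growth of clinical yeast isolate S. cerevisiae YJM 789 seeded 1000 cells per well; test concentration not given here.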 Conditions: higher = more signal, called active from +8 up or from −8 down.
A short description of test [13]: S. pombe growth modifiers, basal conditions – strain 972, OD600, 24 h, no modulator, primary screen (AID 1090).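 Also: basal condition with compound alone and no growth modifier present; test concentration not given here.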 As to conditions: S. pombe 972 growth, higher = more signal, called active from +8 up or from −8 down.
A short description of test [14]: budding yeast growth modifiers under rapamycin – strain BY4716, OD600, 96 h, primary screen (AID 1091). Also: test concentration not given here. Conditions: S. cerevisiae BY4716 + rapamycin, higher = more signal, called active from +8 up or from −8 down.
In test [15] the target is Torsin-1A-interacting protein 2 (Homo sapiens) (UniProt Q8NFQ8). Briefly: small molecules binding lysate-expressed LULL1 – cell lysate, human LULL1 lysate, 635/667 nm fluorescence, primary screen (AID 1092).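 Also: probe is lysate of COS7 cells overexpressing human LULL1; score merges per-feature 667 nm fluorescence with signal-to-noise.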 Conditions: small-molecule microarray, hLULL1 lysate binding, 635 nm fluorescence; higher = more signal.
Torsin-1A-interacting protein 2 (Homo sapiens), sequence (Q8NFQ8 whole entry, looked up): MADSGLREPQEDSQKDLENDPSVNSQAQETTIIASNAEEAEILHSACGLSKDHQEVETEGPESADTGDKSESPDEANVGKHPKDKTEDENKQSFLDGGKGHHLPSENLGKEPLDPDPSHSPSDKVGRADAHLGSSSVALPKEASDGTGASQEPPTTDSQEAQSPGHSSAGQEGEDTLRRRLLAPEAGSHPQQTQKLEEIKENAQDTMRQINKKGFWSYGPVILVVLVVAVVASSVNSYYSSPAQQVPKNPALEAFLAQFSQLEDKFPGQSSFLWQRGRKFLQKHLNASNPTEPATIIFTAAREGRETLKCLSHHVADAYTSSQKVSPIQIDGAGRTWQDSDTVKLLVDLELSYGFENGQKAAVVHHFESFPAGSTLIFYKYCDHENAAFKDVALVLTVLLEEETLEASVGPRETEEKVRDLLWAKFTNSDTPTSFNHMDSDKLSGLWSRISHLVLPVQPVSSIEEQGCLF
The nature of test [16]: optical density change of DRC41 E. coli – strain DRC41, OD650, 24 h, E. coli filamentation project, primary screen (AID 1093).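 Also: MC1000 strain lacking acrAB efflux and sulA so SOS filamentation is blocked; test concentration not given here.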 Conditions: E. coli DRC41 growth, higher = more signal, called active from +8 up or from −8 down.
Test [17] is described as follows: probe aLefty2 binding to arrayed compounds – biochemical, biotinylated probe, 635/667 nm fluorescence, primary screen (AID 1094).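 Also: score merges spot fluorescence near 667 nm with spot signal-to-noise ratio.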 Conditions: small-molecule microarray, higher = more signal.
Test [18] deals with Noggin (protein binding on small-molecule microarray). Kind of test: small molecules binding Noggin protein – biochemical, 635/667 nm fluorescence, primary screen (AID 1095).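 Also: score merges 667 nm feature fluorescence with signal to noise over triplicate slides.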 As to conditions: 635 nm fluorescence, higher = more signal.
Test [19] has as its target Neurogenic locus notch homolog protein 3 (Homo sapiens) (UniProt Q9UM47). Briefly: small molecules binding NOTCH3 protein – biochemical, 635/667 nm fluorescence, primary screen (AID 1096). As to conditions: small-molecule microarray, 635 nm fluorescence, higher = more signal.
A short description of test [20]: probe aEGFR binding to arrayed compounds – biochemical, biotinylated probe, 635/667 nm fluorescence, primary screen (AID 1097).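 Also: probe is a biotinylated anti-EGFR antibody binding compounds printed on slides; score combines fluorescence near 667 nm and signal to noise of each spot.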 Conditions: small-molecule microarray, higher = more signal.

Neurogenic locus notch homolog protein 3 (Homo sapiens), sequence (Q9UM47 whole entry, looked up): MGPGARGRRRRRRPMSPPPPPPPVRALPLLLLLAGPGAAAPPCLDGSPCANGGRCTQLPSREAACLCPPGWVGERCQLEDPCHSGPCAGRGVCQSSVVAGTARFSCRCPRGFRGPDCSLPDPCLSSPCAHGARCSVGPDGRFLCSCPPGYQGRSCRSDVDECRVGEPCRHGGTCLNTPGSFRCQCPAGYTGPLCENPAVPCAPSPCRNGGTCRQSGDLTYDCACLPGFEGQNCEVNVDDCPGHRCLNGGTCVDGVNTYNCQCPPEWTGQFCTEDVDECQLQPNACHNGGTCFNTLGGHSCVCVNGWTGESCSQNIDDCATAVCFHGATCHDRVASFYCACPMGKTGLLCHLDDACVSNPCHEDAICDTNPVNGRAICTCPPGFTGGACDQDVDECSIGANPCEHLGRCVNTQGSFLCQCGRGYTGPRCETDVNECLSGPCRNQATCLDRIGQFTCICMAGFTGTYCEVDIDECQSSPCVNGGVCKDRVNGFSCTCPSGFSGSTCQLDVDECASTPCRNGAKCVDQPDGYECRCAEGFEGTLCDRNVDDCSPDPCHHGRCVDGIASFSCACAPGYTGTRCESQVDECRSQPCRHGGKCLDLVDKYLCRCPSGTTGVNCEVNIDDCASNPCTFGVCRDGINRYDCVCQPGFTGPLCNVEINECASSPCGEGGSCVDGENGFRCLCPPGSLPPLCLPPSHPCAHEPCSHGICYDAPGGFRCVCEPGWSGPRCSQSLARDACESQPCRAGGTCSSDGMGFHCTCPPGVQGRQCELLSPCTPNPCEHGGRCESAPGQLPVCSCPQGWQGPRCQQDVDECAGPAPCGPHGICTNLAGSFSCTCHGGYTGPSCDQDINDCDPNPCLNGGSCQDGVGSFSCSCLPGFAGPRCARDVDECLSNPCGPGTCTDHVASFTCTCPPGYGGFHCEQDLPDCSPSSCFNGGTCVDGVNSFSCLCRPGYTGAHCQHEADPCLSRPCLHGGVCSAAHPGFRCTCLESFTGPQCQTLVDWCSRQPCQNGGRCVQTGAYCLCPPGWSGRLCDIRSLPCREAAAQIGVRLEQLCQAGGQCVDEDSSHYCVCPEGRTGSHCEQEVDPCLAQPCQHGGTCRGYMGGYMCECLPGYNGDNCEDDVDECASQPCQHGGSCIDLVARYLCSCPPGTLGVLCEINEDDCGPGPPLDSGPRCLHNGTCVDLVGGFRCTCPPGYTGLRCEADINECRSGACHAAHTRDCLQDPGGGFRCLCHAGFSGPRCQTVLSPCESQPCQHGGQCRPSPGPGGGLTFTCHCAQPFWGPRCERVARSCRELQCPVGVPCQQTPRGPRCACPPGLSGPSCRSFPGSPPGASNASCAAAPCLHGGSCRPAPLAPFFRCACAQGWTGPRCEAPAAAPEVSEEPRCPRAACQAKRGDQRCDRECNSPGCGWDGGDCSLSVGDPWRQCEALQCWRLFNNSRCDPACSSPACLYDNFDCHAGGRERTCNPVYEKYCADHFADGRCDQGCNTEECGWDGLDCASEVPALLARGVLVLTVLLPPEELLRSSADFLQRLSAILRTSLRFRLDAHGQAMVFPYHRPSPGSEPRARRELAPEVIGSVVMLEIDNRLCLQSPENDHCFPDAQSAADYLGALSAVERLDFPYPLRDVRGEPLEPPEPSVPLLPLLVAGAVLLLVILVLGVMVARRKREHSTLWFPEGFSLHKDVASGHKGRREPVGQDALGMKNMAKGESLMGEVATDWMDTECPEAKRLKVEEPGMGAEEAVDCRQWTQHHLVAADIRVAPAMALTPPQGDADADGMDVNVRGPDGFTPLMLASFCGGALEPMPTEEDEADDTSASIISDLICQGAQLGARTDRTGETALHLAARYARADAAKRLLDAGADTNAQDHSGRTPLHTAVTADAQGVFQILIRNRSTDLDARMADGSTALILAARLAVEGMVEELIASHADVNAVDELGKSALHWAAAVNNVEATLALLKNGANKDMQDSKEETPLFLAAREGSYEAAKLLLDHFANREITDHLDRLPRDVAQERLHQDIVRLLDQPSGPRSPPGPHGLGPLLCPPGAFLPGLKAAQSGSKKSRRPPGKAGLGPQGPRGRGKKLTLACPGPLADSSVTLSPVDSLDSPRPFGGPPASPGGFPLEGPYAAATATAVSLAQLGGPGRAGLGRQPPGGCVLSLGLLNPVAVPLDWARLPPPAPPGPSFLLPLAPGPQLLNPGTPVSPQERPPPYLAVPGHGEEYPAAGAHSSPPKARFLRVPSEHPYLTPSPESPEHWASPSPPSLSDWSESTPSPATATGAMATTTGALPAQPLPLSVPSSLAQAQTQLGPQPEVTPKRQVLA
Pro-neuregulin-1, membrane-bound isoform (Homo sapiens), sequence (Q02297 whole entry, looked up, the tested form may be a part, canonical isoform): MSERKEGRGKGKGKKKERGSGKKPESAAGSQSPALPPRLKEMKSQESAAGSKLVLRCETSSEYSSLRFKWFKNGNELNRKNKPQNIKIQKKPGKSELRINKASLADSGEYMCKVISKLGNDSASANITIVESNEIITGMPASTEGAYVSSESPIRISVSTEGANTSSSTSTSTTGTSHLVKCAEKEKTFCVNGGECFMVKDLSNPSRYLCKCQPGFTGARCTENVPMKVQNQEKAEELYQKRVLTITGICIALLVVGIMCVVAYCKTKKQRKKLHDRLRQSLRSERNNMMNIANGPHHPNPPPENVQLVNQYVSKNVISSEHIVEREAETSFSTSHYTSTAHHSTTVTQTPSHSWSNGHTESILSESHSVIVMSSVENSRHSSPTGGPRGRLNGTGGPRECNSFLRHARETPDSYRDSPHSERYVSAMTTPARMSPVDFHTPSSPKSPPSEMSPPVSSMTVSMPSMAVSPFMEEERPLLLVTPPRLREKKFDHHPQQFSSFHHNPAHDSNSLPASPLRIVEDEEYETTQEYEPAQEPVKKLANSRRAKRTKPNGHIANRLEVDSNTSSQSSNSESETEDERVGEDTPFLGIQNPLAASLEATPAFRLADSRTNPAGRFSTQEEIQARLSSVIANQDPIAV

With `O=C1C2C=CC(C(O)c3ccc(F)cc3)N(n3cnnc3)C2C(=O)N1Cc1ccccc1` (stereo not given), the composite z-score in test [1] was 0.352; in [2], -0.131; in test [3], -0.12; in [4] it was -0.201; in [5], -0.0052; in [6], 0.439. The composite z-score in test [7] was -0.191; in test [9], 0.19; in test [10], -0.282; in test [11], -0.301; in test [15], 1.05; in [17], 0.0137. Moreover, the composite z-score in [18] was -0.685; in test [19], -0.874; in test [20], -0.208. The z-score in test [8] is 0.594 (inactive); in test [12], 0.271 (inactive); in test [13], 0.767 (inactive); in [14], -0.1 (inactive); in test [16], -0.997 (inactive).
Consider `CCOC(=O)C1=CC[C@@H](c2ccccc2C(F)(F)F)N(S(=O)(=O)c2ccc(C)cc2)[C@H]1c1ccc(C#N)cc1`, for which the composite z-score is -0.0042 in [1]; 0.0813 in test [2]; 0.0625 in test [3]; 0.692 in [4]; 1.36 in [5]; 0.988 in test [6]. Moreover, the composite z-score in [7] was 1.25; in test [9] it was 1.11; in test [10], -0.0024; in test [11] it was 0.884; in test [15], 2.56; in test [17], -0.0099. In addition, the composite z-score in [18] is 0.292; in [19], 1.03; in [20] it was -0.0061. Further, the z-score in test [8] is 0.852 (inactive); in test [12], -0.242 (inactive); in test [13], 1.2 (inactive); in test [14], 3.51 (inactive); in test [16], -0.156 (inactive).
For the compound `COc1ccc(-c2cc3c(c(CCc4ccccc4)n2)[Si](C(C)C)(C(C)C)OC3)cn1`, the composite z-score in test [1] is -0.33; in test [2], 0.239; in test [3], -0.0537; in test [4], 0.0473; in [5], 0.247; in [6], -0.352. In addition, the composite z-score was 0.197 in test [7]; 0.21 in [9]; 0.113 in [10]; -0.876 in [11]; 0.781 in test [15]; -0.248 in test [17]. For the same compound, the composite z-score in test [18] is 0.325; in test [19], 0.312; in test [20], -0.0828. The z-score in test [8] is 0.943 (inactive); in test [12], 0.275 (inactive); in test [13] it was -0.726 (inactive); in test [14], 0.333 (inactive); in [16], -0.43 (inactive).
On to `C[N+](C)(C)CCCC[C@@H]1NC(=O)[C@H]2C[C@@H](C(=O)NCCCCCCN)[C@@H](c3ccc(O)cc3)N2C1=O`, for which the composite z-score in test [1] was determined as 0.239; in test [2] it was 0.713; in test [3], 0.0797; in [4], 0.575; in test [5], 1.27; in test [6], 1.99. For the same compound, the composite z-score in test [7] was found to be 1.09; in test [9], 0.901; in test [10], 0.373; in test [11], 1.26; in [15], 1.57; in [17], 0.265. Moreover, the composite z-score was -0.232 in test [18], 0.64 in test [19] and 0.155 in [20]. The z-score in [8] was -0.194 (inactive); in test [12] it was 0.731 (inactive); in [13], -1.51 (inactive); in test [14], 1.13 (inactive); in test [16], 0.766 (inactive).
As for `Cc1ccc(S[C@]2(C(=O)NCC(F)(F)F)CC(=O)N(Cc3ccccc3)[C@@H]2c2ccc(CO)cc2I)cc1`, the composite z-score in test [1] was 0.512; in test [2] it was 0.156; in test [3], -0.0502; in [4] it was 0.284; in [5], 0.0341; in [6] it was 1.82. Further, the composite z-score in test [7] is 0.923; in test [9], 0.164; in test [10], -0.236; in test [11] it was 0.29; in test [15], 1.62; in test [17] it was 0.496. Moreover, the composite z-score in test [18] is -0.315; in test [19] it was 0.233; in test [20], -0.118. Further, the z-score in test [8] was -0.646 (inactive); in [12], -3.01 (inactive); in test [13], -2.23 (inactive); in test [14] it was 0.854 (inactive); in test [16], -0.161 (inactive).
